Rows were chosen to be rich in hits. Some 1.2% of all compounds tested hit in one or more screens of this group.
CCT modulator: High-Throughput Screening for Modulators of Cytosolic Chaperonin Activity. purified chaperonin ATPase assay, HTRF ADP detection, 30 min. activity change, % (concentration not given with the values), hits read low. actives 0.3% (n = 360,000). AID 651819, 2012; in the data active = activity change below about -30%; note: % is set by controls: 0 for no effect and ±100 for the full control effect
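TRiC at 40 or 20 nM final (batch-dependent) in 30 mM Tris pH 7.4, 100 mM KCl, 5 mM MgCl2, 1 mM DTT, with compound at single 76 uM and 10 uM ATP, 30 min at 37 deg C. ADP detected by HTRF Transcreener, 665/615 ratio.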
Mm-Cpn inhibitor: Inhibitors of TCP-1 ring complex (TRiC) of Methanococcus maripaludis (MmCpn): qHTS. Chaperonin Mm-Cpn (Methanococcus maripaludis). purified Mm-Cpn ATPase, ADP Transcreener TR-FRET. Potency, µM (highest dose often 76.9 µM), for inactives: at the top dose activity, negative = inhibition, most hits filed as inhibitors. actives 0.031% (n = 330,000). AID 504842, 2011; active = well fitted inhibition curve with a large enough effect; inconclusive = small, poorly fitted or top-dose-only effect; note: potency is the fitted concentration of half-maximal effect; % is set by controls: 0 for no effect and ±100 for the full control effect; nearly all actives have a fitted effect of over 80% in size
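Reaction buffer contained 30 mM Tris pH 7.4, 100 mM KCl, 5 mM MgCl2 and 1 mM DTT. Mm-CPN (25 nM final) hydrolysed 10 uM ATP over 30 min at 37°C; ADP was read by HTRF.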
gsp antagonist: qHTS for Antagonists of gsp, the Etiologic Mutation Responsible for Fibrous Dysplasia/McCune-Albright Syndrome: qHTS | gsp-mutant cells, cAMP HTRF, 30 min | AID 624288, 2012 | Potency, µM (titrated, usually from 76.9 µM), for inactives: at the top dose activity change, negative = inhibition, usual class: inhibitors | actives 0.4% (n = 340,000); calls by dose curve; cell line not stated here;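 note: intracellular cAMP measured with PDE inhibitor Ro 20-1724 present during compound exposure; potency is the fitted concentration of half-maximal effect; % is set by controls: 0 for no effect and ±100 for the full control effect; nearly all actives have a fitted effect of over 65% in size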
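HTRF cAMP measurement after 30 min RT detection following 30 min, 37C compound treatment alongside […] (added as 300 uM solution) in G418-selected cells seeded at 2000/well and grown 16–24 h.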
uPA surface inh: qHTS for Inhibitors of Cell Surface uPA Generation; cell surface uPA generation assay, qHTS; Potency, µM (highest dose often 38.3 µM), for the others: at the highest dose activity change, negative = inhibition, actives largely listed as inhibitors; actives 0.31% (n = 330,000); active = well fitted inhibition curve with a large enough effect; inconclusive = small, poorly fitted or top-dose-only effect; inactive = no such curve, though single readings can be large or run the other way; tested in mouse RAW 264.7 cells; note: potency is the fitted concentration of half-maximal effect; % is set by controls: 0 for no effect and ±100 for the full control effect; nearly all actives have a fitted effect of over 55% in size
gsp agonist: qHTS for Agonist of gsp, the Etiologic Mutation Responsible for Fibrous Dysplasia/McCune-Albright Syndrome: qHTS; gsp mutant cells, cAMP HTRF, 30 min; Potency, µM (highest dose often 76.9 µM), for the others: at the highest dose activation (cAMP increase), usual class: activators; actives 0.13% (n = 340,000); AID 624287, 2012; active = well fitted activation curve with a large enough effect; inconclusive = small, poorly fitted or top-dose-only effect, or another doubt; inactive = no such curve, though single readings can be large or run the other way; cell line not stated here;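 note: phosphodiesterase inhibitor Ro 20-1724 added with compounds to block cAMP breakdown; potency is the fitted concentration of half-maximal effect; nearly all actives have a fitted effect of over 60% in size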
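Cells in DMEM/10% FBS with G418 were pretreated with compounds in DMSO plus […] (300 uM stock) for 30 min at 37C. cAMP was measured by HTRF (cAMP-d2 plus anti-cAMP antibody-K) after 30 min at room temperature.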
TSHR antag: Antagonists of the Thyroid Stimulating Hormone Receptor: HTS campaign; Thyrotropin receptor (Homo sapiens), P16473; TSHR-expressing cells, TSH-stimulated cAMP HTRF, 2 h; hits give low values; activity change, negative = inhibition, % at 11.5 µM; actives 0.2% (n = 330,000);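 active = activity change below a set negative limit, meaning inhibition stronger than a set level, cut at about -70% in these data; inconclusive = activity change between two set negative limits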; note: % is set by controls: 0 for no effect and ±100 for the full control effect
Target sequence (P16473 whole entry, looked up): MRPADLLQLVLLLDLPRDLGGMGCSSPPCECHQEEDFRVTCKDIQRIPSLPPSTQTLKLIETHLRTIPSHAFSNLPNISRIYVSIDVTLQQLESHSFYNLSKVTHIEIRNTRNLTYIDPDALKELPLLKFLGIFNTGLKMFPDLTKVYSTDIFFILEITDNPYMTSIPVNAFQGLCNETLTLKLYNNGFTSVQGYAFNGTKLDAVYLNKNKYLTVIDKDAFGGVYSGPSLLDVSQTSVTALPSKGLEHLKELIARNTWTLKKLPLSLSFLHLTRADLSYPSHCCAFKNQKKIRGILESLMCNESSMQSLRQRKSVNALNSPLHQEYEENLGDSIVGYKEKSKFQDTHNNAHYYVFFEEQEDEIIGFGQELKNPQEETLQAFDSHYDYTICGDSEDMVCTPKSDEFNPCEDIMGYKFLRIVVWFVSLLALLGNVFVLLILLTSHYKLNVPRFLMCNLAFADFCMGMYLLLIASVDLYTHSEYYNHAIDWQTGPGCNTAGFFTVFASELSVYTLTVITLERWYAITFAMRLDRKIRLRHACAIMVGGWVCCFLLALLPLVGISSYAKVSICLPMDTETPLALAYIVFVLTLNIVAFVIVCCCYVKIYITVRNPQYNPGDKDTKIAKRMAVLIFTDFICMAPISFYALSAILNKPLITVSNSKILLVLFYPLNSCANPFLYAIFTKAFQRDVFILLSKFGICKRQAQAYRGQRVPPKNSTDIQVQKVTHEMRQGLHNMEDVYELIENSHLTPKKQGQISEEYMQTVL
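Read-out is FRET at 665 nm (cryptate excitation 337 nm) from a cryptate-tagged anti-cAMP antibody, competed by cell cAMP against cAMP-d2. Compounds are tested on freshly harvested TSHR cells challenged with 4nM TSH (EC80) for 2 hours at 37 deg C.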
* = called active by the depositor; [ ] = dose if it differs, or a comment.

What do the screens show for `C[n+]1ccc(-c2ccccc2)c2ccccc21`?
CCT modulator: -31.7*; Mm-Cpn inhibitor: -5.5%; gsp antagonist: 4.7%; uPA surface inh: inconclusive; TSHR antag: 3.1

How did COc1cc(/C=C(/C)[N+](=O)[O-])ccc1OCc1ccccc1Cl do in these assays?
CCT modulator: -30.7*; Mm-Cpn inhibitor: 1.1%; gsp antagonist: 7.9%; uPA surface inh: -19.0%; gsp agonist: 11.6%; TSHR antag: -19.5

How did O=C(O)C1C2CCC(O2)C1C(=O)Nc1cccc(Br)c1 (stereo unspecified) do in these assays?
CCT modulator: -0.8; Mm-Cpn inhibitor: -0.9%; gsp antagonist: 4.7%; uPA surface inh: 11.2µM*; gsp agonist: 4.7%; TSHR antag: -3.7

Results for C[C@]12CCC3C(CC[C@H]4C[C@@H](O)CC[C@]34C)C1=CC[C@@H]2O (stereo partly specified) ?
CCT modulator: -35.1*; gsp agonist: -169.3%

How did C=C1[C@H]2CC[C@H]3[C@]4(C)C[C@H](O[C@H]5O[C@H](CO)[C@@H](OS(=O)(=O)O)[C@H](OS(=O)(=O)O)[C@H]5OC(=O)CC(C)C)C[C@@H](C(=O)O)[C@H]4CC[C@]3(C2)[C@H]1O do in these assays?
CCT modulator: 0.2; Mm-Cpn inhibitor: -1.2%; gsp antagonist: -1.8%; uPA surface inh: -1.8%; TSHR antag: -5.8

Results for CCOC(=O)CC1c2ccccc2-n2nncc2CN1C (stereo unspecified) ?
CCT modulator: -86.1*; gsp antagonist: 1.1%; uPA surface inh: 4.5%

How did COc1ccc(CN2C(=O)NC(=O)/C(=C\c3ccco3)C2=O)cc1 do in these assays?
CCT modulator: 0.5; Mm-Cpn inhibitor: -1.4%; gsp antagonist: 4.7%; uPA surface inh: 2.9%; gsp agonist: 2.0%; TSHR antag: -3.8

What do the screens show for `CN1CCCN(c2ccc([N+](=O)[O-])nc2)CC1`?
CCT modulator: -0.5; Mm-Cpn inhibitor: 2.6%; gsp antagonist: 4.9%; uPA surface inh: -2.3%; gsp agonist: inconclusive; TSHR antag: 11.7

How did O=C1CN=C(c2ccccc2)c2c(sc3c2CCCC3)N1 do in these assays?
CCT modulator: 1.9; Mm-Cpn inhibitor: -1.0%; gsp antagonist: -3.0%; uPA surface inh: 4.47µM*; TSHR antag: -7.2

How did CN(C)c1ccc(/C=C/c2cc[n+](C)c3ccccc23)cc1 do in these assays?
CCT modulator: 1.0; Mm-Cpn inhibitor: inconclusive; gsp antagonist: inconclusive; uPA surface inh: -10.9%; gsp agonist: -128.1%; TSHR antag: -21.7

How did Cc1ccc(S(=O)(=O)Nc2ccccc2N(C)S(=O)(=O)c2ccc(C)cc2)cc1 do in these assays?
CCT modulator: 1.2; Mm-Cpn inhibitor: 0.5%; gsp antagonist: -9.1%; uPA surface inh: inconclusive; TSHR antag: -75.0*

Results for N#CC1=C(N)Oc2c(c(=O)oc3ccccc23)C1c1ccncc1 (stereo unspecified) ?
CCT modulator: -0.9; Mm-Cpn inhibitor: 0.4%; gsp antagonist: -27.1%; uPA surface inh: 11.5%; gsp agonist: inconclusive; TSHR antag: 9.9

What do the screens show for `Cc1c(C=O)c2ccccc2n1Cc1ccccc1F`?
CCT modulator: -1.6; Mm-Cpn inhibitor: -23.7%; gsp antagonist: -0.2%; uPA surface inh: 0.4%; gsp agonist: -18.7%; TSHR antag: -1.3

Results for COc1cc(C=C2C(=O)NC(=O)NC2=O)ccc1OCc1ccc([N+](=O)[O-])cc1 ?
CCT modulator: -2.0; Mm-Cpn inhibitor: -1.5%; gsp antagonist: -14.0%; uPA surface inh: -0.9%; gsp agonist: -12.7%[15.4 µM]; TSHR antag: 10.6

What do the screens show for `O=C(CCC(=O)N1CC2C[C@@H](C1)Cn1c2cccc1=O)NCCc1ccccc1F`?
CCT modulator: -0.3; Mm-Cpn inhibitor: -0.4%; gsp antagonist: 8.4%; uPA surface inh: -10.1%; TSHR antag: -6.7

How did CCC1C=CC=CC[C@H](C)[C@@H](O)[C@](C)(O)C(=O)[C@@H](C)[C@H](O)[C@@H](C)C(=O)[C@H](C)[C@@H](O)[C@H](C)C=CC(=O)OC2[C@@H](C)C(CC1)OC1(CC[C@@H](C)C(C[C@H](C)O)O1)[C@@H]2C (stereo partly specified) do in these assays?
Mm-Cpn inhibitor: -2.4%; TSHR antag: -79.5*

What do the screens show for `C[C@]12CCC3C(CC[C@H]4C[C@H](O)CC[C@]34C)C1C[C@H](O)[C@H]2O` (stereo partly specified)?
CCT modulator: -0.8; gsp antagonist: 0.6%; uPA surface inh: 5.3%; gsp agonist: -31.3%

What do the screens show for `N#CC1=C(N)Oc2c(c(=O)sc3ccccc23)C1c1cccnc1` (stereo unspecified)?
CCT modulator: -42.9*; Mm-Cpn inhibitor: -5.2%; gsp antagonist: -11.5%; uPA surface inh: -12.1%; gsp agonist: 7.6%[15.4 µM]; TSHR antag: -2.6

What do the screens show for `CCCn1nc2ccccc2c1P(=O)(N1CCOCC1)N1CCOCC1`?
CCT modulator: -0.3; Mm-Cpn inhibitor: 0.0%; gsp antagonist: 0.5%; uPA surface inh: 7.2%; gsp agonist: -14.2%; TSHR antag: -2.1

How did O=C(O)C1C2c3ccccc3C(c3ccccc32)C1C(=O)Nc1ccccc1 (stereo unspecified) do in these assays?
CCT modulator: -2.4; Mm-Cpn inhibitor: 0.3%; gsp antagonist: -5.6%; uPA surface inh: 5.3%; gsp agonist: 7.7%; TSHR antag: -9.3

How did C#C[C@]1(O)[C@H](O)CC2C3CC[C@H]4C[C@@H](O)CC[C@]4(C)C3CC[C@@]21C (stereo partly specified) do in these assays?
Mm-Cpn inhibitor: -0.4%; TSHR antag: -1.4

Results for O=C(c1ccc2c(Cl)c3c(nc2c1)CCCC3)N1CCC(N2CCCCC2)CC1 ?
CCT modulator: 2.2; Mm-Cpn inhibitor: -1.2%; gsp antagonist: 7.2%; uPA surface inh: 10µM*; gsp agonist: 1.9%; TSHR antag: 3.4

What do the screens show for `O=C1NC(=O)N(Cc2ccccc2)C(=O)/C1=C/C=C/c1ccco1`?
CCT modulator: -2.1; Mm-Cpn inhibitor: -3.7%; gsp antagonist: 50.1µM*; uPA surface inh: inconclusive; gsp agonist: 18.5%; TSHR antag: -5.1
